Screens (PubChem)
This is a sample that favours compounds with a hit; in the whole collection about 3.8% have one here.
CBFb RUNX1 block = qHTS Assay for Compounds Blocking the Interaction Between CBF-beta and RUNX1 for the Treatment of Acute Myeloid Leukemia; Runt-related transcription factor 1 (Homo sapiens) + Core-binding factor subunit beta …; AlphaScreen CBFb-His/RUNX1-biotin binding, biochemical; Potency, µM (doses to about 59.8 µM), for the others: at the highest dose activity, negative = inhibition, most hits filed as inhibitors; 230,000 tested, under 10 active; AID 1477, 2009; also: % of control where 0% means no effect
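AlphaScreen proximity signal reports loss of binding between His-tagged CBF-beta and biotin-labelled RUNX1, each at 30 nM. Proteins are pre-associated for 20 minutes, compounds added for 15 minutes, then beads for 90 minutes, all at ambient temperature.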
MBNL1 CUG block = qHTS Assay for Inhibitors of MBNL1-poly(CUG) RNA binding; Muscleblind-like protein 1 (Homo sapiens), Q9NR56; TR-FRET MBNL1-His/biotin-(CUG)12 binding, 665/545 ratio; Potency, µM (doses to about 57.5 µM), inactives show at the highest dose activity change, negative = inhibition, usual class: inhibitors; actives 0.036% (n = 280,000); AID 2675, 2010; active = well fitted inhibition curve with a large enough effect in the signal ratio, with a control signal flat, not every such curve was filed as active; inconclusive = small, poorly fitted or top-dose-only effect, or effect the other way, or a change in a side signal; inactive = no such curve, though single readings can be large or run the other way; the % refers to the signal ratio; also: potency is read from the fitted curve at half-maximal effect; % is scaled to controls: 0 for no effect and ±100 for the full control effect
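Compound titration spanned 92 nM–58 uM against the MBNL1-His/biotin-(CUG)12 complex. After 60 min at room temperature with 5 nM streptavidin-XL665 and 0.055 ng/ul terbium anti-His, ratiometric 665/545 nm emission (Ex 340 nm) normalized to controls.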
KCNH2 3.1 inh = qHTS for Inhibitors of KCHN2 3.1: Mutant qHTS. Potassium voltage-gated channel subfamily H member 2, brain isoform KCNH2 3.1 (human). U2OS KCNH2 3.1, thallium flux FluxOr; active compounds read low. activity change, % (tested at about 1.8 µM). actives 0.95% (n = 340,000);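 active = maximum activity change below -70%; inconclusive = maximum activity change from -70% to -50%; inactive = maximum activity change above -50%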;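 also: thallium influx rate constant from kinetic fluorescence after stimulation buffer; % is scaled to controls: 0 for no effect and ±100 for the full control effect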
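FluxOr-based Tl+ influx in U2OS cells transduced with KCNH2 3.1 virus; rate constants normalized to DMSO controls.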
KCNH2 WT inh = qHTS for Inhibitors of KCHN2 3.1: Wildtype qHTS | U2OS, BacMam KCNH2, thallium flux FluxOr; active compounds read low | activity change, % at 1.84 µM | actives 0.37% (n = 340,000);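 active = maximum activity change below -70%; inconclusive = maximum activity change between -70% and -50%; inactive = maximum activity change above -50%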; also: % is scaled to controls: 0 for no effect and ±100 for the full control effect
Target sequence (Q12809 whole entry, looked up): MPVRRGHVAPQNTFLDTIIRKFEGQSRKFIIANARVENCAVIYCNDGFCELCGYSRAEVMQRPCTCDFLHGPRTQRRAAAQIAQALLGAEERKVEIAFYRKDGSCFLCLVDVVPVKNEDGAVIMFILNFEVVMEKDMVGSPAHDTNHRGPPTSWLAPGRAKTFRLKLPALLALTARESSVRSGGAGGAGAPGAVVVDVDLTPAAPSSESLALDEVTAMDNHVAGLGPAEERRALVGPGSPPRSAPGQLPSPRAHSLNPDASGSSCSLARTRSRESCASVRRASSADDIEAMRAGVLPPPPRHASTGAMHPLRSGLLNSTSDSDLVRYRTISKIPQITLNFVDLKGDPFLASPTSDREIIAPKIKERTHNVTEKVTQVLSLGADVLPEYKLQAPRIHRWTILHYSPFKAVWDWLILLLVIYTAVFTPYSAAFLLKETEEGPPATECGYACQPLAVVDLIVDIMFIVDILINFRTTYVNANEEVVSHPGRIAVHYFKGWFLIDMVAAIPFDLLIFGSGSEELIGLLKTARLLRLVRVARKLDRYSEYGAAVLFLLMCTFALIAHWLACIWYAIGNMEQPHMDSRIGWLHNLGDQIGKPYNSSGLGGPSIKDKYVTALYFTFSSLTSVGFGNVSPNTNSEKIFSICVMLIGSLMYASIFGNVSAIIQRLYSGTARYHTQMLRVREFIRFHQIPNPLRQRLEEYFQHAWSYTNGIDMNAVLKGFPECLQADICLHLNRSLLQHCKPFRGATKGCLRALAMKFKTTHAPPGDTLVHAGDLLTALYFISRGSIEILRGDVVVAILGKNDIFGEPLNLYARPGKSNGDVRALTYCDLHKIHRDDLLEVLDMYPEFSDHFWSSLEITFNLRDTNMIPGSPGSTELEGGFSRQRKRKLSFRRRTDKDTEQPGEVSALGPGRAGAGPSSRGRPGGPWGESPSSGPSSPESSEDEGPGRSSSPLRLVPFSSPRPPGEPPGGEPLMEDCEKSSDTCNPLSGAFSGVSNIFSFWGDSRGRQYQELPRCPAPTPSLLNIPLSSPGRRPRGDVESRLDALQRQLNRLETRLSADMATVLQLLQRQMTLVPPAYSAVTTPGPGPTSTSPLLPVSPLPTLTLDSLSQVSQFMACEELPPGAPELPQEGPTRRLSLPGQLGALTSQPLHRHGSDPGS
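U2OS cells transduced with wild-type KCNH2 virus are loaded with FluxOr dye for 45 min, and thallium flux is measured in kinetic reads before and after stimulation buffer. Rate constants are normalized to DMSO controls.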
VDR inhibitor = Inhibitors of the vitamin D receptor (VDR): qHTS | VDR-SRC2-3 peptide fluorescence polarization, 2 h | Potency, µM, without a hit: max response, negative = inhibition, actives largely listed as inhibitors | actives 0.93% (n = 400,000) | Vitamin D3 receptor (Homo sapiens), P11473; also: potency is read from the fitted curve at half-maximal effect; % is scaled to controls: 0 for no effect and ±100 for the full control effect
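Inhibition of the VDR/SRC2-3 peptide interaction is quantified by fluorescence polarization. Compounds (23 nl, pintool) incubate with the reagents for 2 hours at ambient room temperature.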
PLK1 PBD inh = qHTS for Inhibitors of PLK1-PDB (polo-like kinase 1 - polo-box domain): Primary Screen | actives 2.8% (n = 360,000) | Serine/threonine-protein kinase PLK1 (Homo sapiens), P53350 | Potency, µM, for the others: max response, negative = inhibition, usual class: inhibitors | AID 720504, 2013 | Plk1 PBD binding of FITC phosphopeptide, fluorescence polarization; also: potency is read from the fitted curve at half-maximal effect; series mostly up to about 57 µM; % is scaled to controls: 0 for no effect and ±100 for the full control effect; nearly all actives have a fitted effect of over 65% in size
Numbers without * were called inactive; ? = inconclusive; nt = no result given; [ ] = dose if it differs, or a comment. Unless noted, calls follow the shape of the dose curve; as a rule, active = well fitted curve in the direction sought with a large enough effect; inconclusive = small, poorly fitted or top-dose-only effect, or another doubt; inactive = no such curve, though single readings can be large; an effect the other way counts as inactive or inconclusive.

SMILES	CBFb RUNX1 block	MBNL1 CUG block	KCNH2 3.1 inh	KCNH2 WT inh	VDR inhibitor	PLK1 PBD inh
COc1ccc(C(=O)Oc2c(Sc3ccccc3)c(C)nn2-c2ccccc2)cc1OC	nt	nt	nt	nt	-29%	nt
COc1cc(NC(=O)c2cc(-c3cccc(OC)c3)n[nH]2)cc(OC)c1	nt	nt	nt	nt	3%	nt
CCOC(=O)c1c(NC(N)=O)sc(C)c1C	-12%	-8%	-1	-2	-14%	-1%
O=C(Nc1ccccc1)C1=C(c2ccccc2)S(=O)(=O)CCS1(=O)=O	5%	-3%	1	1	22µM*	5.3µM*
CCCN1CNc2c(c(=O)[nH]c(=S)n2CCc2ccccc2C)C1	nt	nt	nt	nt	-25%	nt
CCOC(=O)c1sc(N)nc1-c1ccccc1	0%	20%	3	0	?	27µM*
Cc1ccccc1CN1C(=O)c2ccccc2Sc2ccc(C(=O)NCCc3ccccc3)cc21	nt	nt	nt	nt	-1%	nt
Cn1c(=O)c(NC2CCCCC2)c2c3c(cccc31)C(=O)c1ccccc1-2	?	7%	6	-4	0%	?
CCOC(=O)C(/C(C)=N/NC(=O)c1ccccc1[N+](=O)[O-])C(C)C (centres undefined)	3%	13%	-83*	0	18%	-6%
Nc1nc(-c2ccc(F)cc2)cc(C(F)(F)F)n1	3%	-2%	-21	10	-10%	-10%
CC(=O)Nc1ccc2c(c1)c1ccccc1n2C(C)=O	4%	nt	-17	-14	?	4%
O=C(O)c1ccccc1NSc1ccccc1[N+](=O)[O-]	-26%	35%	-8	2	-20%	11µM*
C=CCn1c(C)csc1=Nc1ccc(C(C)=O)cc1	6%	16%	-11	5	-6%	-14%
N#Cc1cc2c(OCC(O)CN3CCN(C(c4ccccc4)c4ccccc4)CC3)cccc2[nH]1 (centres undefined)	-21%	nt	nt	nt	-1%	nt
O=C(Cc1ccccc1)NC(NNc1ccccc1)(C(F)(F)F)C(F)(F)F	?	-13%	9	-6	?	27µM*
COc1ccc2[nH]c3c(c2c1)CCN1C(=O)C(CC(=O)NCCc2ccccn2)C[C@H](C(=O)N2CCOCC2)[C@@]31CCC1CCCC1 (some centres undefined)	nt	nt	0	28	?	30µM*
Cc1cccc(C)c1NC(=O)C1CCCN(S(=O)(=O)c2c(C)noc2/C=C/N(C)C)C1 (centres undefined)	nt	nt	nt	nt	-8%	nt
Cc1cc(-c2ccc(C)c(S(=O)(=O)N3CCN(c4ccc([N+](=O)[O-])cc4)CC3)c2)on1	nt	2%	-96*	-29	15%	-11%
COc1ccccc1OCC(O)CN1C(=O)NC(C)(C)C1=O (centres undefined)	0%	14%	3	8	-16%	27µM*
O=C(NCCCn1ccnc1)c1cc(-c2ccc(Cl)cc2)nc2ccccc12	-1%	18%	-82*	-79*	0%	-10%
COC(=O)c1ccc(CSc2nnc(C)s2)cc1	-2%	17%	-6	-2	-22%	3.4µM*
COc1cc(Cl)c(C)cc1NC(=S)NN	-10%	6%	-9	1	5%	27µM*
CCc1ccc(-c2csc3[n+]2CCN3C(C)=O)cc1	-3%	8%	1	13	25µM*	?
CC(C)CN1C(=O)c2ccc(C(=O)Nc3ccccc3C(=O)O)cc2C1=O	nt	?	-17	8	?	24µM*
Cc1cc(C)c(Cn2c3ccccc3c3cnn(CC(=O)NCc4ccc(Cl)cc4)c(=O)c32)c(C)c1	nt	nt	nt	nt	9%	nt
SMILES	CBFb RUNX1 block	MBNL1 CUG block	KCNH2 3.1 inh	KCNH2 WT inh	VDR inhibitor	PLK1 PBD inh
Cc1ccc(NC(CC(=O)c2ccccc2)C(=O)O)cc1Cl (centres undefined)	1%	1%	-2	-20	?	24µM*
COc1cc(C(=O)NCCc2ccc(S(N)(=O)=O)cc2)cc(OC)c1OC	5%	-1%	5	-19	10%	1%
Cc1ccc(S(=O)(=O)N(C)C)cc1NC(=S)Nc1cccc2ccccc12	nt	15%	15	-2	-28%	15µM*
Cc1ccc(C(=O)N/C(=C/c2ccco2)C(=O)N2CCOCC2)cc1	nt	10%	4	-13	-10%	5%
CCSc1nn(CC(=O)Nc2cccc(Cl)c2)c(N)c1S(=O)(=O)c1ccc(OC)cc1	nt	nt	nt	nt	6%	nt
O=c1c2ccccc2[nH]c(=S)n1Cc1cccnc1	-9%	0%	6	3	-19%	27µM*
CCCNC(=O)Nc1cc(C(=O)NCc2cccc(OCC)c2)ccc1N1CCCC1	nt	nt	nt	nt	12%	nt
CC(C(=O)Nc1ccccc1)C(=O)Nc1ccccc1	nt	3%	-1	2	-7%	-4%
O=C(Nc1ccc(F)cc1)c1nc2c(nnn2Cc2cccc3ccccc23)c(=O)[nH]1	7%	-2%	7	-4	26%	24µM*
Cc1cc(NC(=O)c2ocnc2C)no1	5%	14%	0	23	?	24µM*
COc1cccc2c1C(=O)c1c(O)c3c(c(O)c1C2=O)CC(O)(C(C)=O)CC3OC1CC(O)C(O)C(C)O1 (centres undefined)	nt	nt	-12	11	-12%	9.5µM*
CCC(=O)Nc1ccc(NC(=S)NC(=O)c2cc3ccccc3o2)cc1	6%	-7%	2	-4	?	?
CN1CCN(CCn2c(=S)[nH]c3ccccc3c2=O)CC1	nt	-9%	-4	5	-13%	5%
CCc1ccc([C@H]2C(C(=O)O)=C[C@@H](CC3CCCC3)N2S(=O)(=O)c2ccc(C)cc2)cc1	nt	nt	-16	-6	-11%	21µM*
CC(C)(C)OC(=O)C1=NOC2(C=CC(=O)C=C2)C1	-6%	nt	nt	nt	28µM*	nt
CCCCC[C@@H](/C=C/C1C(=O)C=C[C@H]1C/C=C\CCCC(=O)OC)OC(C)=O (some centres undefined)	nt	nt	-20	0	10µM*	-22%
CCS(=O)(=O)Nc1ccc(Cc2ccncc2)cc1	5%	-3%	-22	15	-1%	30µM*
CCCn1c(SCC(=O)NC(=O)NC(C)(C)C)n[nH]c1=O	21%	-2%	4	nt	-14%	27µM*
Cc1cc(C)c(NC(=O)CCN2C(=O)c3ccccc3Sc3ncccc32)c(C)c1	nt	nt	nt	nt	0%	nt
